The whole screen tested about 5,500 compounds, of which about 2,000 (36%) were called active. Another 18% or so got no clear call; they are omitted. Rule as the data show it: active = normalized growth mostly below about 0.91 (no sharp cut-off); inconclusive = no clear call, values can overlap the other calls; inactive = mostly above about 0.92. The list shows a part of the results.
Assay: chemical genetic growth profiling, strain panel (AID 1159580);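 also: tested at 20 µM; growth read once vehicle control cultures reached saturation at 30 °C; 1 = growth at the plate median or of vehicle wells; lower values mean less growth of the strain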
Settings: S. cerevisiae deletion strains, growth OD

Measured: normalized growth

CO[C@H]1[C@@H](O)[C@@H](C)O[C@H](O[C@H]2CCC3(C)C4CCC5(C)[C@@H](C6=CC(=O)OC6)CC[C@]5(O)[C@@H]4CC[C@]3(O)C2)[C@@H]1O (stereo not given in full)
inactive: locus YAL021C, strain ccr4, active compounds read low 0.993 | locus YAL026C, strain drs2, active compounds read low 1.04 | locus YAL030W, strain snc1, active compounds read low 1.03 | locus YBL061C, strain skt5, active compounds read low 1.05 | locus YBR009C, strain hhf1, active compounds read low 1.02 | locus YBR023C, strain chs3, active compounds read low 1.03 | locus YBR171W, strain sec66, active compounds read low 1.03 | locus YBR231C, strain swc5, active compounds read low 1.02 | locus YBR279W, strain paf1, active compounds read low 1.02 | locus YCL011C, strain gbp2, active compounds read low 1.03 | locus YCL016C, strain dcc1, active compounds read low 1.02 | locus YCL061C, strain MRC1, active compounds read low 1.02 | locus YCL069W, strain vba3, active compounds read low 1.02 | locus YCR088W, strain abp1, active compounds read low 1.02 | locus YDL005C, strain med2, active compounds read low 1.03 | locus YDL040C, strain nat1, active compounds read low 1 | locus YDR001C, strain nth1, active compounds read low 1.02 | locus YDR069C, strain doa4, active compounds read low 1.03 | locus YDR137W, strain rgp1, active compounds read low 1.04 | locus YDR159W, strain sac3, active compounds read low 1.04 | locus YDR195W, strain ref2 1.01 | locus YDR297W, strain sur2, active compounds read low 1.04 | locus YDR334W, strain swr1, active compounds read low 1.02 | locus YDR335W, strain msn5, active compounds read low 1.02 | locus YDR392W, strain spt3, active compounds read low 1.02 | locus YEL003W, strain gim4, active compounds read low 1.02 | locus YEL037C, strain rad23, active compounds read low 1.02 | locus YEL061C, strain CIN8 (second series), active compounds read low 1.02 | locus YER015W, strain faa2, active compounds read low 1.02 | locus YER016W, strain bim1, active compounds read low 1.02 | locus YER111C, strain swi4, active compounds read low 1.03 | locus YER155C, strain BEM2 (second series), active compounds read low 1.04 | locus YFR010W, strain ubp6, active compounds read low 1.04 | locus YGL167C, strain pmr1, active compounds read low 1.03 | locus YGL173C, strain kem1, active compounds read low 1.04 | locus YGL227W, strain vid30, active compounds read low 1.01 | locus YGL240W, strain doc1, active compounds read low 1.04 | locus YGL253W, strain hxk2, active compounds read low 1.03 | locus YHR013C, strain ard1, active compounds read low 1.04 | locus YHR027C, strain rpn1, active compounds read low 1.05 | locus YHR030C, strain SLT2, active compounds read low 1.05 | locus YHR079C, strain IRE1, active compounds read low 1.08 | locus YHR142W, strain chs7, active compounds read low 1.03 | locus YJL092W, strain hpr5, active compounds read low 1.02 | locus YJL095W, strain BCK1 (second series), active compounds read low 1.02 | locus YJL095W, strain BCK1, active compounds read low 1.04 | locus YJL115W, strain asf1, active compounds read low 1.04 | locus YJL129C, strain trk1, active compounds read low 1.03 | locus YJL154C, strain vps35, active compounds read low 1.02 | locus YJL164C, strain tpk1, active compounds read low 1.01 | locus YJL166W, strain qcr8, active compounds read low 1.03 | locus YJL187C, strain SWE1, active compounds read low 1.03 | locus YJR066W, strain TOR1, active compounds read low 1.01 | locus YKL160W, strain elf1, active compounds read low 1.01 | locus YKR026C, strain gcn3, active compounds read low 1.02 | locus YKR091W, strain srl3, active compounds read low 1.02 | locus YLL001W, strain dnm1, active compounds read low 1.03 | locus YLL026W, active compounds read low 1.03 | locus YLL041C, strain sdh2, active compounds read low 1.02 | locus YLR027C, strain aat2, active compounds read low 1 | locus YLR113W, strain HOG1, active compounds read low 0.976 | locus YLR221C, strain rsa3, active compounds read low 1.03 | locus YLR258W, strain gsy2, active compounds read low 1 | locus YLR262C, strain YPT6 (second series), active compounds read low 1.03 | locus YLR320W, strain mms22, active compounds read low 1.03 | locus YLR342W, strain FKS1, active compounds read low 1.03 | locus YLR357W, strain rsc2, active compounds read low 1.06 | locus YLR370C, strain arc18, active compounds read low 1.01 | locus YLR384C, strain iki3, active compounds read low 1.04 | locus YML120C, strain ndi1, active compounds read low 1.01 | locus YMR058W, strain fet3, active compounds read low 1.03 | locus YMR125W, strain sto1, active compounds read low 1.03 | locus YMR129W, active compounds read low 1.02 | locus YMR205C, strain PFK2, active compounds read low 1.06 | locus YMR231W, strain pep5, active compounds read low 1 | locus YNL071W, strain lat1, active compounds read low 1.02 | locus YNL183C, strain NPR1, active compounds read low 1 | locus YNL209W, strain ssb2, active compounds read low 1.02 | locus YNL248C, strain rpa49, active compounds read low 1.03 | locus YNL322C, strain KRE1 (second series), active compounds read low 1.02 | locus YNR049C, strain mso1, active compounds read low 1.04 | locus YOR001W, strain rrp6, active compounds read low 1.03 | locus YOR070C, strain gyp1, active compounds read low 1.02 | locus YOR080W, strain dia2, active compounds read low 1.04 | locus YOR083W, strain WHI5, active compounds read low 1.02 | locus YOR106W, strain vam3, active compounds read low 1.03 | locus YOR231W, strain MKK1, active compounds read low 1.04 | locus YOR265W, strain rbl2, active compounds read low 1.04 | locus YOR270C, strain vph1, active compounds read low 1.08 | locus YOR290C, strain snf2, active compounds read low 1.01 | locus YPL051W, strain arl3, active compounds read low 1.01 | locus YPL078C, strain atp4, active compounds read low 1.02 | locus YPL106C, strain sse1, active compounds read low 1.02 | locus YPL240C, strain hsp82, active compounds read low 1.01 | locus YPL256C, strain CLN2, active compounds read low 1.08

— PubChem BioAssay AID1159580 (chemical genetic matrix, 2015)
